# Laboratory results as given in ChEMBL document CHEMBL1201862, “PubChem BioAssay data set” (2004).
# “And” between values parts separate entries of the source, which are not always exact repeats. Identical values can stand only once. The campaign covered roughly 310,000 compounds. About 11,000 (3.5%) were called active. Roughly 4% stayed inconclusive and do not appear here. No cut-off for these calls is given here. The entries come from a sample that favours actives as a whole.
# Target: T1, 4'-phosphopantetheinyl transferase ffp (Bacillus subtilis) (UniProt Q9F4F7)
# T1 sequence (whole entry): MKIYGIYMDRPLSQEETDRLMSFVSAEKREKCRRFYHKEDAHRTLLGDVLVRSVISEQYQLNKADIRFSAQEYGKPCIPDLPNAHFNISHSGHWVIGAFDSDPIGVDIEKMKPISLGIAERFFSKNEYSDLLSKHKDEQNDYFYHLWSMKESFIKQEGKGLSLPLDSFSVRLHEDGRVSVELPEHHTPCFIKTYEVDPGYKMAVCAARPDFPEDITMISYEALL
# Assay: qHTS Assay for Inhibitors of Bacillus subtilis Sfp phosphopantetheinyl transferase (PPTase).
# Type: functional
row,Compound,Potency
1,N[C@@H](CCC(=O)O)C(=O)O,50.1 µM (active)
2,N[C@H](CCC(=O)O)C(=O)O,44.7 µM (active) and 56.2 µM (active)
